Pf growth 48h: inhibits P. falciparum growth in the first generation, 48 h; P. falciparum luciferase growth in erythrocytes, 48 h; Potency, µM (top dose mostly 28.7 µM), for inactives: at the top dose activity change, negative = inhibition, hits mostly inhibitors; 310,000 tested, 5.9% active; AID 504832; further: on the % scale 0 is the no-effect control and ±100 the full control effect
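Growth was read as firefly luciferase luminescence after a 48 h, 37 C, 5% CO2 exposure of compounds to reporter-bearing P. falciparum cultures (0.1% parasitemia, 2% hematocrit final) in Albumax-supplemented RPMI 1640.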
Pf growth 96h: P. falciparum growth inhibition at 96 hour, primary screen for plastid delayed-death inhibitors; Potency, µM (titrated, usually from 28.7 µM), without a hit: at the top dose activity change, negative = inhibition, usual class: inhibitors; P. falciparum luciferase reporter growth, 96 h; 320,000 tested, 6.9% active; further: on the % scale 0 is the no-effect control and ±100 the full control effect
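P. falciparum expressing integrated firefly luciferase, in erythrocytes at 2% hematocrit, 0.05% parasitemia, incubated with compounds 96 h at 37 C, 5% CO2. Growth inhibition read as loss of luminescence; two-generation exposure targets delayed-death apicoplast inhibitors.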
HCV inh: inhibitors of hepatitis C virus infection. Huh7.5.1 HCVcc-Cre infection, luciferase reporter, 44 h. Potency, µM (doses to about 41.8 µM), for the others: top-dose activity change, negative = inhibition, usual class: inhibitors. 340,000 tested, 3.4% active. AID 651820; further: on the % scale 0 is the no-effect control and ±100 the full control effect
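Antiviral activity was scored by luciferase reporter output from cells infected with HCVcc-Cre (~0.5 moi) in presence of compound, 44 h infection period, cells seeded 1,000/well 4 h prior.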
AMA1-RON2 inh: disrupts binding of P. falciparum AMA1 to RON2. Potency, µM (top dose mostly 58.2 µM), inactives show at the top dose activity change, negative = inhibition, usual class: inhibitors. AlphaScreen AMA1-biotinylated RON2 peptide binding. 360,000 tested, 0.2% active. AID 720542;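 further: 0% = vehicle wells and -100% = peptide control; nearly all actives have a fitted effect of over 45% in size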
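AMA1 (3D7) with his tag at 25 nM final met compounds first, then biotinylated RON2 peptide at 25 nM; detection used donor plus acceptor beads, 10 µg/mL apiece, read by AlphaScreen after 30 min at room temperature.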
SARS PLpro yeast: blocks SARS-CoV papain-like protease in a yeast assay. S. cerevisiae expressing SARS-CoV PLpro, growth rescue. Potency, µM (doses to about 32.9 µM), for the others: at the highest dose activity, positive = growth rescue, usual class: activators. 330,000 tested, 0.19% active. AID 485353; calls by dose curve; further: 0% is about no effect; nearly all actives have a fitted effect of over 55% in size
NS1 inh: inhibitors of influenza NS1 protein function | 270,000 tested, 0.4% active | Potency, µM (series often up to 46.1 µM), inactives show at the highest dose activity, positive = more growth; calls by dose curve; further: actives are rising curves; nearly all actives have a fitted effect of over 50% in size
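Compounds were scored for reversing the slow growth caused by influenza A NS1 in S. cerevisiae, measured by optical density at 600 nm. Assay medium contained 2% galactose at pH 6.0; NS1-free yeast of the same strain were the positive control.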
Numbers without * were called inactive; ? = inconclusive; nt = no result shown. In the library only some 12% were active in any assay of this set; here they are far more common. Unless noted, the call rests on the fitted dose curve; in most records, active means well fitted curve in the direction sought with a large enough effect; inconclusive means small, poorly fitted or top-dose-only effect, or another doubt; inactive means no such curve, though single readings can be large; an effect the other way counts as inactive or inconclusive. Potency means the concentration at half of the fitted maximal effect.

SMILES | Pf growth 48h | Pf growth 96h | HCV inh | AMA1-RON2 inh | SARS PLpro yeast | NS1 inh
CCC(NC(=S)NCc1ccc(F)cc1)c1ccc(C)cc1 (stereo not given) | 9.3µM* | 10µM* | -16% | 16% | ? | -67%
CC(C)Oc1ccc2c(c1)OC(c1ccccc1)(C(F)(F)F)NC2=O (stereo not given) | 0.83µM* | 0.19µM* | -4% | -8% | 1% | 6%
Cc1cccc(NC(=S)NC2CC3C=CC2C3)c1 (stereo not given) | 0% | ? | -2% | -10% | 6% | -33%
Cc1sc2nc(C(C)Nc3ccccc3N3CCOCC3)[nH]c(=O)c2c1C (stereo not given) | 9.3µM* | 6.6µM* | ? | -17% | 9% | ?
O=C(NCCCO)c1ccc2nc(-c3ccco3)c(-c3ccco3)nc2c1 | 8% | 54% | -12% | ? | 0% | nt
O=C(NC1CCCC1)C1CCN(c2cnccn2)CC1 | 36% | ? | 14% | -14% | 0% | 9%
COc1ccccc1Nc1cc(C)nc(Nc2ccccc2OC)n1 | ? | 10µM* | 2.5µM* | -23% | -2% | nt
CC1CC(C)(C)NC(=S)N1CCC(=O)Nc1ccc2c(c1)OCCO2 (stereo not given) | -21% | 1.5µM* | ? | 12% | 0% | nt
CCCCCN(C(=O)CCC(=O)OCC(=O)N(C)c1ccccc1)c1c(N)n(CCCC)c(=O)[nH]c1=O | 12% | 19% | 8% | 3% | 5% | nt
COc1ccccc1Nc1nc(N)nc(CSC(=S)N2CCN(c3ccccc3)CC2)n1 | ? | ? | ? | -24% | 2% | nt
O=C(CN1CCN(S(=O)(=O)c2ccc(F)c(Cl)c2)CC1)N1CCNC1=O | -5% | 19% | 17% | -8% | -4% | nt
CN1CCN(Cc2cn[nH]c2-c2ccc(F)cc2F)[C@@H](c2ccccc2)C1 | 38% | 2.6µM* | 4% | 0% | 1% | 2%
CCOc1ccccc1OCCOc1ccccc1OC(C)C | nt | 27% | -1% | 21% | 2% | -50%
Cc1ccc(SC2=C(Sc3ccc(C)cc3)C(=O)c3ccccc3C2=O)cc1 | 0.41µM* | 0.74µM* | ? | ? | -6% | 5%
O=c1[nH]c(CN2CCN(c3ccccc3O)CC2)nc2scc(-c3ccccc3Cl)c12 | 5.2µM* | 9.3µM* | 13µM* | 92% | -2% | 4%
COC(=O)c1c(N2C(=O)Nc3ccccc3N2O)sc(C)c1C | 4% | 5.2µM* | 15% | -1% | 4% | nt
CC(C)Oc1cccc(C(=O)NC(=S)Nc2ccc(N3CCN(C)CC3)cc2)c1 | 13µM* | 12µM* | ? | -5% | -1% | 6%
CCOC(=O)/C=C/C(=O)Nc1ccc(S(=O)(=O)N2CCCCCC2)cc1 | -9% | 12µM* | -20% | 9% | 1% | -2%
CC(C)CNC(=O)COC(=O)c1c2c(nc3ccccc13)/C(=C/c1cccs1)CC2 | ? | ? | ? | -1% | 9% | 23%
CCOc1ccc(-n2c(SCc3cc(=O)oc4cc(C)ccc34)nnc2-c2cccnc2)cc1 | ? | ? | ? | 5% | -5% | 3%
Cc1cc(C(=O)CSc2nnc(-c3ccco3)o2)c(C)n1CC1COc2ccccc2O1 (stereo not given) | 10µM* | 4.7µM* | ? | -5% | -7% | ?
O=C1Nc2ccccc2C(=O)N2C[C@@H](O)C[C@H]12 | 19% | 17% | 10% | -2% | 0% | 1%
COc1cc(S(=O)(=O)N2CCCCC2)ccc1NC(=O)c1ccccc1Cl | 9.3µM* | -4% | -6% | -19% | 15% | -5%

Screening results as filed in PubChem BioAssay.
